Screens from PubChem BioAssay.
In the library only some 21% were active in any assay of this set; here they are far more common.
Pf growth 96h: inhibits malaria parasite growth, 96 h | P. falciparum luciferase reporter growth, 96 h | Potency, µM (highest dose often 28.7 µM), inactives show at the highest dose activity change, negative = inhibition, hits mostly inhibitors | hit rate 6.9% among 320,000 | AID 504834; note: potency is the fitted concentration of half-maximal effect; % is set by controls: 0 for no effect and ±100 for the full control effect
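Plates of compound plus infected erythrocytes (2% hematocrit, 0.05% parasitemia final) incubate 96 hours, 37 C, 5% CO2. Detection reagent added; reduced luminescence from the parasites' luciferase reporter flags inhibition.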
HCV inhibitor: inhibitors of hepatitis C virus infection; Huh7.5.1 HCVcc-Cre infection, luciferase reporter, 44 h; Potency, µM (highest dose often 41.8 µM), for inactives: at the highest dose activity change, negative = inhibition, hits mostly inhibitors; hit rate 3.4% among 340,000; note: potency is the fitted concentration of half-maximal effect; % is set by controls: 0 for no effect and ±100 for the full control effect
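Cells seeded at 1,000/well and cultured 4 h, then compounds added followed by HCVcc-Cre virus (~0.5 moi). After 44 h further culture, luciferase substrate was added, plates held 15 min at room temperature, and luminescence read for 15 sec.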
Shiga toxin inh: blocks Shiga toxin action in Vero cells. Vero cells, Shiga toxin protein synthesis inhibition reporter. inhibition, % at 38.7 µM. hit rate 9.2% among 290,000. AID 2315; in the data active = inhibition mostly above about 28%, no sharp cut-off; inactive = mostly below about 43%; note: 0% is about no effect
Cycloheximide cs: counter-screen for Shiga toxin inhibitors: cycloheximide protein synthesis inhibition | cell reporter, cycloheximide protein synthesis inhibition counterscreen | max response, % | hit rate 12% among 300,000 | AID 2314; in the data active = max response mostly above about 13%, no sharp cut-off; inactive = mostly below about 14%; note: read at 38.3 µM for the half of the compounds with a filed dose; 0% is about no effect
Pf growth 48h: P. falciparum growth inhibition at 48 hours (one generation); P. falciparum luciferase growth in erythrocytes, 48 h; Potency, µM (doses to about 28.7 µM), inactives show at the highest dose activity change, negative = inhibition, hits mostly inhibitors; hit rate 5.9% among 310,000; note: potency is the fitted concentration of half-maximal effect; % is set by controls: 0 for no effect and ±100 for the full control effect
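Luciferase-expressing P. falciparum in infected erythrocytes (2% hematocrit, 0.1% parasitemia final) in RPMI 1640/0.5% Albumax were exposed to compound for 48 hours at 37 C, 5% CO2; growth read as luminescence.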
AMA1-RON2 inh: inhibitors of Plasmodium falciparum AMA1-RON2 interaction | Potency, µM (doses to about 58.2 µM), inactives show at the top dose activity change, negative = inhibition, most hits filed as inhibitors | AlphaScreen AMA1-biotinylated RON2 peptide binding | hit rate 0.2% among 360,000;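 note: potency is the fitted concentration of half-maximal effect; 0% = vehicle wells and -100% = peptide control; nearly all actives have a fitted effect of over 45% in size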
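AMA1 (3D7) with his tag at 25 nM final met compounds first, then biotinylated RON2 peptide at 25 nM; detection used donor plus acceptor beads, 10 µg/mL apiece, read by AlphaScreen after 30 min at room temperature.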
* hit, by the source's call; i = inactive; ? = inconclusive; / = no result given; + = active, no number; [ ] = another dose, or the depositor's remark. Unless noted, calls come from the whole dose curve; as a rule, active = well fitted curve in the direction sought with a large enough effect; inconclusive = small, poorly fitted or top-dose-only effect, or another doubt; inactive = no such curve, though single readings can be large; an effect the other way counts as inactive or inconclusive.

SMILES	Pf growth 96h	HCV inhibitor	Shiga toxin inh	Cycloheximide cs	Pf growth 48h	AMA1-RON2 inh
O=C(CSc1nccn1-c1ccc(Cl)cc1)Nc1ccc2c(c1)OCO2	-19%	?	14	6	?	-25%
CC(=O)C1=C(C)OC(N)=C(C#N)C1c1cc2cc(C)c(C)cc2nc1Cl (configuration not stated)	50%	8%	+	31*	23%	0%
Cc1ccnc(N=Cc2nc(-c3ccccc3Br)oc2O)c1	-1%	7%	118*	27*	i	-4%
Cc1noc(/C=C/c2ccco2)c1S(=O)(=O)N1CCC(C(=O)NCc2ccco2)CC1	/	?	-7	0	13µM*	-8%
COc1ccc(CCCC(=O)Nc2ccccc2F)cc1	-12%	3%	109*	21*	41%	4%
CCOC(=O)c1c(NC(=O)CCC(=O)O)sc2c1CC(C)(C)OC2	6%	20%	4	-4	-11%	-10%
COc1ccc(C(CNC(=O)c2cncc(Br)c2)N(C)C)cc1 (configuration not stated)	?	9%	12	2	-2%	-2%
CCOC(=O)c1c(-c2ccc(OC)cc2)oc2ccc(OC(=O)N(C)C)cc12	?	0.32µM*	-1	3	?	-26%
CC(C)c1ccc(N=Cc2c(O)n(C3CC3)c(=S)[nH]c2=O)cc1	17%	-16%	52*	10*	16%	15%
Cc1cc(C)cc(OCC(=O)NNC(=O)c2ccccn2)c1	3.3µM*	?	/	/	5.2µM*	76%
Cc1ccc(C)c2[nH]c(=O)c(CN(CCN3CCCC3)C(=O)Nc3cccc(Cl)c3)cc12	5%	11µM*	-6	-5	2.3µM*	0%
COc1cc(OC)c(C(=O)Nc2cccc(C(C)=O)c2)cc1OC	2%	-9%	25	19*	/	2%
CCOC(=O)NC(=O)C(/C=N/c1sccc1C(=O)OC)=C(\C)O	19%	0.56µM*	18	5	2%	7%
CCC12CN(C(=O)c3ccc(C)cc3)CC(CC)(CN(C(=O)c3ccc(C)cc3)C1)C2=O	59%	2%	-8	-6	?	1%
CCN(CC)CCCNC(=O)CSc1nc(C)cc(C)n1	0%	7%	-4	4	7%	-4%
O=C(Nc1ccccc1C(=O)NC(Cc1ccccc1)C(=O)O)c1ccccc1 (configuration not stated)	?	5%	5	2	?	-3%
CN1CCN(/C=N/c2sc3c(c2C#N)CCCCC3)CC1	329%	-23%	89*	46*	67%	-6%
O=C(Cc1ccc(Br)cc1)Nc1nc2ccccc2[nH]1	2%	6%	22	14*	?	22%
COc1ccc(NC(=O)N(C)C[C@H]2OCCCC[C@@H](C)Oc3ccc(NC(=O)c4ccccc4)cc3C(=O)N([C@H](C)CO)C[C@@H]2C)cc1	/	/	/	/	/	0%
Cc1nn(C)cc1/C=N/NC(=S)Nc1ccc(Cl)cc1Cl	-24%	-26%	+	12*	35%	2%
CCCCNCC#CCOc1cc(C)ccc1C(C)C	122%	-27%	-16	-8	?	4%
C/C(=C\C(=O)c1ccc(C)cc1)NCc1ccc(F)cc1	/	-24%	/	/	/	-5%
O=C(O)c1ccc(-n2cc(-c3cc4ccccc4oc3=O)[nH]c2=S)cc1	0.17µM*	-21%	64*	32*	127%	-4%
Cc1ccccc1Nc1nc(Nc2ccccc2C)nc(SC2=NCCS2)n1	/	?	-4	-1	10µM*	-18%
COCC1CCCN(C(=O)c2ccc(OC3CCN(Cc4ccccn4)CC3)cc2)C1 (configuration not stated)	156%	0%	-17	1	6%	44%
SMILES	Pf growth 96h	HCV inhibitor	Shiga toxin inh	Cycloheximide cs	Pf growth 48h	AMA1-RON2 inh
CC(C)N(Cc1ccccc1)C(=O)CN1c2cccc3cccc(c23)S1(=O)=O	/	?	/	/	/	32%
Fc1ccc(NC(=S)Nc2cccnc2)cc1Cl	?	-13%	2	-1	15µM*	20%
CC(C)N(Cc1ccccc1)C(=O)c1ccc2c(c1)OCO2	2%	17%	-13	-1	-2%	17%
COC(=O)c1ccc(C(=O)N2CCCCCC2(C)C(=O)NC(C)C)cc1 (configuration not stated)	/	/	/	/	/	-8%
O=C(COC(=O)c1ccc2c(c1)OCO2)Nc1ccccc1OC(F)F	/	?	/	/	/	-2%[11.6 µM]
CCN(c1ccccc1)c1nc(=O)c2cccnc2s1	?	-3%	-5	-3	14%	-15%
COc1ccccc1NC1CCCCC1NS(=O)(=O)c1ccccc1 (configuration not stated)	?	-3%	-12	-7	-13%	-11%
CCN(CC)S(=O)(=O)c1cccc(S(=O)(=O)c2cccc(S(=O)(=O)N(CC)CC)c2)c1	?	11µM*	20	-4	?	14%
O=C(CSc1ccc2c(c1)OCCO2)Nc1ccc2c(c1)OCO2	/	-16%	-12	15*	4%	-7%
COc1ccccc1P(=O)(c1ccccc1)c1ccc([N+](=O)[O-])cc1 (configuration not stated)	-1%	1%	-8	-1	-9%[0.00184 µM]	-5%
CN(C)c1ccc(/C=N/NC(=O)CNC(=O)/C=C/c2ccccc2)cc1	6%	-23%	30*	30*	115%	-9%
Cn1c(SCc2ccccc2F)nnc1-c1ccccn1	11%	10%	109*	44*	275%	-8%
COc1cccc(CNC(=O)CCc2nnc(C3CCCCC3)o2)c1	4%	0%	5	7	10%	8%
CC(C)CCc1noc(CN2CCN(c3ccc(Cl)cn3)CC2)n1	?	-6%	1	7	0%	0%
O=C(CSc1cccc[n+]1[O-])Nc1ccc2c(c1)OCCO2	32%	0%	25	16*	30%	-7%
COc1cc(C2NC(=O)NC(O)(C(F)(F)F)C2C(=O)c2cccs2)ccc1O (configuration not stated)	13µM*	-2%	87*	34*	0%	7%
N#C/C(=C\c1ccc(N2CCOCC2)c([N+](=O)[O-])c1)c1nc2ccccc2[nH]1	?	?	13	13*	?	0%
